The supplement of paper PMC5641865, “A screen for kinase inhibitors identifies antimicrobial imidazopyridine aminofurazans as specific inhibitors of the Listeria monocytogenes PASTA kinase PrkA” (The Journal of Biological Chemistry, 2017)
Structures can show the parent of a compound that is named as a salt. ± gives the standard deviation of the averaged measurements.

Tested on: Listeria monocytogenes 10403S
Test: growth inhibition relative to ceftriaxone-alone control; higher = stronger potentiation of ceftriaxone growth inhibition
Settings: 10 µM; ceftriaxone 1 ug/ml; 12 h
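Note: End-point A600 read in BHI broth at 37 °C with 2% DMSO, inhibition computed as (1 − OD with compound plus ceftriaxone ÷ OD with ceftriaxone only) × 100.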

Row | SMILES | growth inhibition [%]
1 | CC1=C(C(=O)Nc2ccc3[nH]ncc3c2)C(c2ccc(F)cc2)N=C(c2ccc(C(F)(F)F)nc2)N1 (stereo not drawn) | 4.07 ± 7.3
2 | O=c1cc(-c2cccc3c2Sc2ccccc2S3)oc(N2CCOCC2)c1 | 86.2 ± 1.3
3 | NCc1ccc(-n2c(-c3nonc3N)nc3cnccc32)cc1 | -4.5 ± 3.6
4 | CN1CCC(n2cnc(-c3ccc(F)cc3)c2-c2ccnc(Nc3ccccc3)n2)CC1 | -8.92 ± 3.6
5 | Cn1c(=O)c(F)c(Nc2ccc(I)cc2F)c2c(=O)n(C[C@@H](O)CO)cnc21 | 23 ± 13
6 | Nc1cccc(-c2cc3c(Oc4cccc(O)c4)ncnc3[nH]2)c1 | -3.72 ± 8.2
7 | CN1CC[C@H](c2c(O)cc(O)c3c(=O)cc(-c4ccccc4Cl)oc23)[C@H](O)C1 [Flavopiridol HCl] | 10.3 ± 6.8
8 | CS(=O)(=O)CCNCc1ccc(-c2ccc3ncnc(Nc4ccc(OCc5ccccc5)cc4)c3c2)o1 | -2.04 ± 4.2
9 | NC1(c2ccc(-c3nc4ccn5c(=O)[nH]nc5c4cc3-c3ccccc3)cc2)CCC1 | 86.41 ± 0.47
10 | C=CC(=O)Nc1ccc2ncnc(Nc3ccc(OCc4cccc(F)c4)c(Cl)c3)c2c1 | 17.47 ± 0.16
11 | CCn1c(-c2nonc2N)nc2ccc(F)cc21 | -0.804 ± 2.6
12 | N#Cc1c(O)c2c(-c3ccc(-c4ccccc4O)cc3)csc2[nH]c1=O | 40.8 ± 15
13 | COc1cc2ncnc(Nc3ccc4c(cnn4Cc4ccccc4)c3)c2cc1OC | -12.1 ± 18
14 | CS(=O)(=O)CCNCc1ccc(-c2ccc3ncnc(Nc4ccc(OCc5cccc(F)c5)c(C(F)(F)F)c4)c3c2)o1 | -12.1 ± 6.9
15 | Clc1ccc(-c2nn3ncccc3c2-c2ccnc(Nc3ccccc3)n2)cc1 | -7.12 ± 3.8
16 | CCN(CC)Cc1ccc(Nc2nccc(-c3cnn4ncccc34)n2)cc1 | -11.5 ± 14
17 | NS(=O)(=O)c1ccc(N/N=C2\C(=O)Nc3ccc(-c4cnco4)cc32)cc1 | 0.00978 ± 0.57
18 | N#CC(=C(/N)Sc1ccccc1N)/C(C#N)=C(\N)Sc1ccccc1N | 51.1 ± 42
19 | COc1ccc(-c2oc3ncnc(N)c3c2-c2ccc(NC(=O)Nc3cc(C(F)(F)F)ccc3F)cc2)cc1 | -3.49 ± 7.6

Row | SMILES | growth inhibition [%]
20 | Cc1cccc2c1NC(=O)/C2=N\Nc1ccc(S(N)(=O)=O)cc1 | -10.2 ± 7.5
21 | Cc1cccc(Nc2ncc(-c3ccccc3)o2)c1 | -0.369 ± 0.46
22 | CNC(=O)c1ncccc1Nc1nc(Nc2cc3c(cc2OC)CCCN3C(=O)CN(C)C)nc2[nH]ccc12 | -2.03 ± 1.3
23 | O=C(Nc1cc(C(F)(F)F)cc(C(F)(F)F)c1)c1cc(Cl)ccc1O | 97.6 ± 0.39
24 | CC1(C)CC(n2cnc(-c3ccc(F)cc3)c2-c2ccnc(N)n2)CC(C)(C)N1 | -11.4 ± 8.9
25 | COc1cccc(-n2ncc3c(N/N=C/c4ccc(F)cc4)ncnc32)c1 | -3.41 ± 1
26 | CCN1CCC(CC(=O)Nc2n[nH]c3nc(-c4cccs4)c(Br)cc23)CC1 | 7.98 ± 1.7
27 | CS(=O)(=O)Nc1ccc(-c2cc(-c3ccccc3)cc(C(N)=O)c2N)cc1 | 29.1 ± 20
28 | COc1cccc(-n2ncc3c(N/N=C/c4cccc(F)c4)ncnc32)c1 | 6.27 ± 6.8
29 | CC[C@H](CO)Nc1nc(NCc2ccccc2)c2ncn(C(C)C)c2n1 [Roscovitine (Seliciclib, CYC202)] | 22.9 ± 22
30 | CN1CCC(n2cnc(-c3ccc(F)cc3)c2-c2ccnc(N)n2)CC1 | -0.672 ± 2
31 | Cc1ccc(O)cc1Nc1ccnc2ccc(S(C)(=O)=O)cc12 | -11.4 ± 13
32 | CC(=O)Nc1cccc(C#Cc2cncnc2Nc2ccc(OCc3cccc(F)c3)c(Cl)c2)n1 | -0.967 ± 4.2
33 | CN1CCN(c2nc(C3=C(c4c[nH]c5ccccc45)C(=O)NC3=O)c3ccccc3n2)CC1 [Sotrastaurin (AEB071)] | 44.8 ± 28
34 | NS(=O)(=O)c1ccc(NC=C2C(=O)Nc3ccc4ncsc4c32)cc1 | -8.58 ± 4.7
35 | O=C1Nc2ccccc2/C1=C/Nc1ccc2[nH]c(=O)[nH]c2c1 | 7.54 ± 1.1
36 | Cc1nc(NC(=O)N2CCC[C@H]2C(N)=O)sc1-c1ccnc(C(C)(C)C(F)(F)F)c1 | 24.9 ± 21
37 | Nc1nonc1-c1nc2cnccc2n1C1CC1 | -9.63 ± 4.1
38 | CN(C)C(=O)O[C@H]1CN[C@H](C#Cc2cc3ncnc(Nc4ccc(OCc5cccc(F)c5)c(Cl)c4)c3s2)C1 | -7.88 ± 10
